Bioassay records as filed in PubChem.
Rows were chosen to be rich in hits. Some 1.2% of all compounds tested hit in one or more screens of this group.
NR2F2 inh: NR2F2 (human) inhibition, primary screen; AID 686940; HEK293T NGFI-A luciferase reporter, luminescence; 370,000 compounds, 0.7% hits; inhibition, % at 8.6 µM; P24468;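 active = inhibition above a per-plate cutoff, mean inhibition of test wells between control levels plus 3 SD, cut at about 38% in these data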;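 note: cells cotransfected with COUP-TFII expression vector driving the NGFI-A reporter; 0% = median of COUP-TF2 test wells and 100% = reporter-only cells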
LRH-1 inv ag: NR5A2 inverse agonism in reporter assay; inhibition, % at 3.6 µM; 360,000 compounds, 0.13% hits; AID 602396; HEK293T StAR-luciferase reporter, LRH-1 transfected, 24 h;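 active = inhibition above the mean inhibition of all tested compounds plus 3 SD, cut at about 73% in these data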;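 note: 0% = DMSO wells and 100% = reporter-only cells lacking LRH-1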
NCOA2 inhibitor: inhibits human steroid receptor coactivator 2; Q15596; HEK293 GAL4-SRC2 luciferase reporter, luminescence; inhibition, % at 9 µM; 370,000 compounds, 0.17% hits;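 active = inhibition above the mean inhibition of all tested compounds plus 3 SD, set per campaign, cut at about 52% in these data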;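 note: 0% = DMSO treated cells and 100% = cells given Gossypol at 36 µM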
Target sequence (Q15596 whole entry, looked up, the tested form may be a part): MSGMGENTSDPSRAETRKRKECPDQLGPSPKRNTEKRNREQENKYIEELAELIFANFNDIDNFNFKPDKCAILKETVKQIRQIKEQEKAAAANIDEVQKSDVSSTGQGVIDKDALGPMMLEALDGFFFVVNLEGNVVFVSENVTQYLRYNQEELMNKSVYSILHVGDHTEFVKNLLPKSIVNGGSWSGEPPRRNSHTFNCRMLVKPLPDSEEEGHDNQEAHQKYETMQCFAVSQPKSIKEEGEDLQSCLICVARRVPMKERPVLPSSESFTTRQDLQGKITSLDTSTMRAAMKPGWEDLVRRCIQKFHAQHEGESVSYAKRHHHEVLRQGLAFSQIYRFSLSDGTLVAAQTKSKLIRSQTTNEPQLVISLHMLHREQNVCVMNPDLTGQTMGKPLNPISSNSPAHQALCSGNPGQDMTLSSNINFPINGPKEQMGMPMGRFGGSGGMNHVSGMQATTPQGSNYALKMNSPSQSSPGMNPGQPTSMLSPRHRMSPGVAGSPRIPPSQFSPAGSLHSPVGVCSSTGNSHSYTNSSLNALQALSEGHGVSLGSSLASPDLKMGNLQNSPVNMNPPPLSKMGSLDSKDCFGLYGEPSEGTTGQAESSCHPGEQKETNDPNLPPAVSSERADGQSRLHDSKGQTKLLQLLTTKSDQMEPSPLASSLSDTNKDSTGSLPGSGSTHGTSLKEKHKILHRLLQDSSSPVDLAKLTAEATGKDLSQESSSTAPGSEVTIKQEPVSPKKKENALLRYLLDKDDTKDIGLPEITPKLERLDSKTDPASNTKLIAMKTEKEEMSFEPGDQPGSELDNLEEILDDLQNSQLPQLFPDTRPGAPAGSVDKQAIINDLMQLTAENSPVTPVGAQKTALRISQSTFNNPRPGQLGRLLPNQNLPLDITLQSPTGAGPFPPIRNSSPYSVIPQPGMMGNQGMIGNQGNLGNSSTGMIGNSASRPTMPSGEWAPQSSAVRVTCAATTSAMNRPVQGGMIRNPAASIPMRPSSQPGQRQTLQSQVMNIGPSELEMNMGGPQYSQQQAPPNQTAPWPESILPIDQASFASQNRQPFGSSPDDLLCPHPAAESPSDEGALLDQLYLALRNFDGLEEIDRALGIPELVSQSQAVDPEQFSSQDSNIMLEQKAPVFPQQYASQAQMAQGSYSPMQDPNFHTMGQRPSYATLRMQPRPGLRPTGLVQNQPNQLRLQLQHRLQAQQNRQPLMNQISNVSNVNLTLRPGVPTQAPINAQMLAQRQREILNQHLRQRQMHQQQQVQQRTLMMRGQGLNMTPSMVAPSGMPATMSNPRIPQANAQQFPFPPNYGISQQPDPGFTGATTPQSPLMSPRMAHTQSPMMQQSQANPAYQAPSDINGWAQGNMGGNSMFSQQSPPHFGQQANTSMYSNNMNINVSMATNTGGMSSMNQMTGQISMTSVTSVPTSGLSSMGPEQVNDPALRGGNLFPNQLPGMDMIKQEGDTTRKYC
Gli-Sufu antag: antagonists of Gli-Sufu signaling. inhibition, % at 5 µM. 340,000 compounds, 0.74% hits. Sufu-KO-LIGHT fibroblasts, Gli luciferase reporter luminescence;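 active = inhibition above about 55%, limit read from the data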;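 note: 0% = DMSO-treated cells and 100% = wells with medium but no cells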
SRC1 inh: human NCOA1 inhibition | 360,000 compounds, 0.12% hits | AID 588354 | HEK293 GAL4-SRC1 luciferase reporter, luminescence | Q15788 | inhibition, % at 3.6 µM;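 active = inhibition above the campaign mean plus 3 SD, with each screening campaign given its own cutoff, cut at about 60% in these data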;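 note: 0% = DMSO treated cells and 100% = gossypol at 36 µM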
SRC3 inh: human NCOA3 inhibition. inhibition, % at 3.6 µM. Q9Y6Q9. 360,000 compounds, 0.17% hits. HEK293 GAL4-SRC3 luciferase reporter, luminescence;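 active = inhibition above a per-campaign cutoff, the mean of all compounds plus 3 SD, cut at about 60% in these data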;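 note: 0% = DMSO-treated cells and 100% = gossypol-treated cells at 36 µM; higher means less SRC3-driven luciferase light from the GAL4 reporter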
Gli antag conf: confirmation of Gli-SUFU pathway antagonists | shares compounds with Gli-Sufu antag | Sufu-KO-LIGHT cells, Gli luciferase reporter, luminescence | inhibition, % at 5 µM | 2,500 compounds, 40% hits | AID 602428;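 active = mean inhibition at 5 µM reaching about 45%, limit read from the data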;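 note: plate controls were DMSO-treated cells for no effect and wells lacking cells for full effect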
Gli cytotox: cytotoxic in Gli-SUFU antagonist counter-screen; shares compounds with Gli-Sufu antag; Sufu-KO-LIGHT cells cytotoxicity, ATP luminescence; cytotoxicity, % at 5 µM; 2,500 compounds, 32% hits; AID 651994;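 active = mean cytotoxicity at 5 µM above about 25%, limit read from the data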;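 note: cells exposed to compound overnight for roughly 16 to 18 hours; plate controls were DMSO wells with cells for no effect and medium without cells for full effect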
Wnt3a cs: Wnt3a reporter inhibition counter-screen | AID 651995 | Wnt-LIGHT cells, Wnt3a-driven luciferase reporter, luminescence | inhibition, % at 6.25 µM | shares compounds with Gli-Sufu antag | 2,500 compounds, 20% hits;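 active = mean inhibition above about 25%, limit read from the data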
VP16 Luc counter: counter-screen for COUP-TFII antagonists: inhibitors of VP16 | shares compounds with NR2F2 inh | HEK293 Gal4-VP16 luciferase reporter, luminescence | inhibition, % at 8.5 µM | 2,500 compounds, 25% hits | AID 687007; in the data active = inhibition above about 13%
COUP-TFII conf: COUP-TFII (NR2F2) inhibition, confirmation assay | shares compounds with NR2F2 inh | HEK293 NGFI-A luciferase reporter, luminescence | inhibition, % at 8.5 µM | 2,500 compounds, 45% hits;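 active = mean inhibition over three repeats above a set limit taken from the earlier primary screen, cut at about 38% in these data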;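 note: 100% = cells given the luciferase reporter alone without the COUP-TF2 vector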
* marks the source's active call; other numbers are inactive results; . = no result given.

SMILES | NR2F2 inh | LRH-1 inv ag | NCOA2 inhibitor | Gli-Sufu antag | SRC1 inh | SRC3 inh | Gli antag conf | Gli cytotox | Wnt3a cs | VP16 Luc counter | COUP-TFII conf
N=c1c2c(n(Cc3ccc(Br)cc3)c3c1CCC3)CCCC2 | 68.3* | 92.7* | -19.3 | 88.2* | 42.4 | 74.8* | 88.9* | 37.8* | 54.2* | 24.3* | 60.6*
Cn1nc(CC(=O)Nc2ccc(N3CCN(C(=O)OC(C)(C)C)CC3)cc2)c2ccccc2c1=O | 53.2* | 35.8 | 25.1 | 65.7* | 15.1 | 33.0 | 77.7* | 38.6* | 37.4* | 7.3 | 64.4*
COc1ccc(-c2noc(CCCCC(=O)N3CCN(c4cc(C)ccc4C)CC3)n2)cc1 | 82.0* | 40.4 | 36.6 | 67.9* | 24.6 | 21.4 | 72.9* | 28.4* | 29.5* | 21.7* | 65.2*
CCOC(=O)N1CCN(Cc2ccccc2Cl)CC1 | -5.5 | 3.1 | -21.9 | 7.5 | 4.9 | -6.7 | . | . | . | . | .
CCCCC[n+]1cccc2c3ccccc3ccc21 | 64.2* | 78.1* | -28.6 | 73.8* | 51.3 | 56.6 | 84.8* | 27.3* | 32.6* | 16.1* | 59.9*
Cc1cc(C(=O)CN2C(=O)c3ccccc3S2(=O)=O)c(C)n1CC1CCCO1 (stereo not drawn) | 93.4* | 89.1* | 88.5* | 83.0* | 80.2* | 87.9* | 82.2* | 54.4* | 98.6* | 86.0* | 96.5*
Cc1cccc(Cn2cc(CN3CC(N(C)CCCOC(=O)c4cc5ccccc5o4)CS3(=O)=O)nn2)c1 (stereo not drawn) | 5.8 | . | -36.6 | . | . | . | . | . | . | . | .
Clc1ccc(-c2nnc(CSc3nnc(-c4cccs4)n3Cc3ccccc3)o2)cc1 | 50.7* | 41.1 | 25.0 | 67.9* | 27.2 | 21.4 | 66.4* | 31.7* | 9.9 | 8.1 | 47.1*
c1ccc(CC2CCN(c3nnnn3-c3ccccc3)CC2)cc1 | 18.7 | 20.7 | 2.9 | 1.4 | -7.2 | 7.1 | . | . | . | . | .
COCC(=O)N1CCC(Oc2ccc(C(=O)NCCCn3cccn3)cc2)CC1 | -5.4 | -4.9 | -1.0 | 53.3 | 17.3 | -15.4 | 21.2 | 6.6 | 4.7 | . | .
Cn1nc(CC(=O)Nc2ccc3c(c2)OCCO3)c2ccccc2c1=O | 68.2* | 38.5 | -2.3 | 66.0* | 11.8 | 35.2 | 67.9* | 30.6* | 41.5* | -2.2 | 53.2*
O=C(C(=O)N1CCC(CNS(=O)(=O)c2cc(C(F)(F)F)cc(C(F)(F)F)c2)CC1)c1cccs1 | 4.9 | . | 14.4 | . | . | . | . | . | . | . | .
Nc1[nH]c(C(=O)c2ccccc2)c(-c2ccc3ccccc3c2)c1C(=O)NCc1cccc2ccccc12 | -14.0 | . | 5.7 | . | . | . | . | . | . | . | .
Cc1cc(C)nc(SCC(=O)Nc2ccnc3ccccc23)n1 | 64.6* | 35.2 | 26.5 | 64.4* | 26.9 | 34.1 | 66.7* | 13.9 | 41.0* | 2.8 | 59.7*
COC(=O)CC#C[C@H](C)[C@@H](NS(C)(=O)=O)C(C)(C)COCc1ccccc1 | 2.0 | . | -1.1 | . | . | . | . | . | . | . | .
c1ccc(CCNc2ncnc3ccccc23)cc1 | 56.8* | -53.7 | 14.9 | 55.2* | -22.0 | 11.2 | 57.6* | 28.8* | 24.4 | -148.7 | 29.0
COc1ccccc1NS(=O)(=O)c1ccc2c(c1)CCN2C(=O)CCC(=O)O | -4.8 | 3.1 | -14.4 | 54.5 | -6.1 | -8.4 | 17.1 | 7.1 | 3.2 | . | .
Cc1nc2ccccc2cc1OCc1ccc(Cl)cc1 | 49.6* | 11.0 | -0.6 | 53.4 | -15.2 | -3.8 | 50.1* | 36.9* | 4.0 | -60.9 | 28.8
c1csc(CCNc2ncnc3sc4c(c23)CCC4)c1 | 67.1* | 46.4 | 16.7 | 55.6* | 16.1 | 28.9 | 59.6* | 29.6* | 1.2 | 3.1 | 46.0*
